Screening data deposited in PubChem by The Scripps Research Institute Molecular Screening Center.
Sampled rows, rich in hits. Any-hit rate of the full collection: about 1.3%.
PME-1 primary – PME-1 (human) inhibition. recombinant PME-1, FP-Rh probe fluorescence polarization. Q9Y570. 320,000 tested, 0.53% active. inhibition, % at 5.9 µM. AID 2130;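 active = inhibition above the campaign mean of all compounds plus 3 SD, cut at about 26% in these data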;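 also: competitive labeling of PME-1 active site by serine hydrolase directed probe; 0% = PME-1 with DMSO and 100% = wells lacking PME-1 enzyme; inhibitors block probe labeling so polarization falls and inhibition rises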
Target sequence (Q9Y570 whole entry, looked up): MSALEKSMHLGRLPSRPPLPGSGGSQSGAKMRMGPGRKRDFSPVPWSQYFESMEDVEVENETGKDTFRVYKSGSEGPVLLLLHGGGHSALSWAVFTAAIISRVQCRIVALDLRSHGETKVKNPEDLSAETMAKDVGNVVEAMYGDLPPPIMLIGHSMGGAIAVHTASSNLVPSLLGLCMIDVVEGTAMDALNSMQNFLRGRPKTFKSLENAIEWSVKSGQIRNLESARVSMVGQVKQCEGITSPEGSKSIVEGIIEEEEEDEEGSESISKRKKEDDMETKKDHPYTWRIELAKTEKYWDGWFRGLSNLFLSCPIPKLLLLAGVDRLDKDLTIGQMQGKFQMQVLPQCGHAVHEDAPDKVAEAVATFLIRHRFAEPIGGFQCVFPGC
Fam108B counter – blocks mouse Fam108B hydrolase in RBBP9 counter-screen; 300,000 tested, 0.33% active; recombinant Fam108B, FP-Rh probe fluorescence polarization; inhibition, % at 9.51 µM;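 active = inhibition above the screen mean inhibition plus 3 SD, computed separately per campaign, cut at about 18% in these data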;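 also: inhibitors lower polarization as less probe binds the enzyme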
LYPLA1 inh – LYPLA1 (human) inhibition in PME1 counter-screen. recombinant LYPLA1, FP-Rh probe fluorescence polarization. O75608. inhibition, % at 5.9 µM. AID 2174. 320,000 tested, 0.16% active;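 active = inhibition above the mean of all tested compounds plus 3 SD, set per campaign, cut at about 14% in these data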;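 also: inhibitors block serine hydrolase probe labeling of LYPLA1 so polarization falls; 0% = enzyme with DMSO and 100% = wells lacking LYPLA1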
Target sequence (O75608 whole entry, looked up): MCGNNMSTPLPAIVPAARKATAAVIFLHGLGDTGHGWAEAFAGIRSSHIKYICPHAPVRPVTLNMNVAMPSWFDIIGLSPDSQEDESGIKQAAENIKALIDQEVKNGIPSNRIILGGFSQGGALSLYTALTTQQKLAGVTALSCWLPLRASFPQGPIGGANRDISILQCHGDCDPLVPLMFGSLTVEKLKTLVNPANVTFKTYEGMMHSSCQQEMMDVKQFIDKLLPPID
LYPLA2 inh – blocks human lysophospholipase 2, a PME1 counter-screen. inhibition, % at 5.9 µM. O95372. recombinant LYPLA2, FP-Rh probe fluorescence polarization. AID 2177. 320,000 tested, 0.38% active;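 active = inhibition above the screen-wide mean plus 3 SD, limit set per campaign, cut at about 26% in these data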;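 also: 0% = LYPLA2 with DMSO and 100% = wells lacking LYPLA2 enzyme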
PREPL inh – inhibits the human prolyl oligopeptidase-like enzyme; recombinant PREPL, fluorescence polarization activity-based probe; inhibition, % at 5.96 µM; 320,000 tested, 0.68% active; AID 2751; in the data active = inhibition above about 43%;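 also: 0% = enzyme with DMSO and 100% = wells lacking enzyme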
Fam108b confirm – Fam108b (mouse) hydrolase inhibition, confirmation assay; shares compounds with Fam108B counter; recombinant Fam108b, FP-Rh probe fluorescence polarization; inhibition, % at 9.51 µM; 930 tested, 44% active; AID 1978;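 active = inhibition above a limit from the primary screen, the mean over all compounds plus 3 SD, cut at about 19% in these data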;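 also: 0% = median of active Fam108b wells and 100% = catalytically dead S170A mutant; inhibitors free the probe so polarization falls as inhibition rises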
Fam108b ABPP HTS – inhibits mouse Fam108b in gel-based ABPP | shares compounds with Fam108B counter | recombinant Fam108b, fluorophosphonate probe | inhibition, % at 20 µM | 260 tested, 44% active | AID 588649; in the data active = inhibition above about 40%
Starred values were filed as active, the others as inactive; · = no result shown.

SMILES	PME-1 primary	Fam108B counter	LYPLA1 inh	LYPLA2 inh	PREPL inh	Fam108b confirm	others
S=C(NCc1ccc2[nH]c3c(c2c1)CCCC3)Nc1ccccc1	9	21*	-2	7	18	13
O=C(O)CC(C(=O)O)N1C(=O)/C(=C/C=C/c2ccco2)SC1=S (configuration not stated)	-34	34*	-4	-10	-4	4
COc1ccccc1NC(=O)c1sc2nc(C)cc(C)c2c1N	4	1	3	3	-2	·
O=[N+]([O-])c1ccc(N/N=C/c2ccccc2O)cc1	45*	47*	-16	-7	41	30*
COc1cccc2cc(C(=O)C3=C(O)C(=O)N(c4cc(C)on4)C3c3cccs3)oc12 (configuration not stated)	2	0	0	8	16	·
COc1cc(/C=C2/C(=O)NN(c3cccc(C)c3)C2=O)cc([N+](=O)[O-])c1O	6	83*	4	4	3	6
Cc1ccc2nc(/C(C#N)=C\c3ccc(N4CCCCC4)c([N+](=O)[O-])c3)[nH]c2c1	68*	31*	-8	15	27	0
CN(Cc1ccc(F)cc1)C(=O)c1cccc(OCc2ccccc2)c1	12	-3	0	-2	7	·
O=C(c1ccc(N2CCN(C(=O)c3ccccc3Br)CC2)cc1)c1cccc(F)c1	1	-7	-1	0	16	·
O=C(Nc1cccc(Cl)c1)c1cc(N=Nc2ccc([N+](=O)[O-])cc2Cl)ccc1O	22	26*	-11	-12	7	-1
NC(=S)NNc1ccnc2cc(Cl)ccc12	5	1	-1	1	15	·
CCN(CC(=O)Nc1c(C(=O)OC)[nH]c2ccc(Cl)cc12)c1ccc2c(c1)OCO2	40*	21*	-4	-1	28	8
O=c1c2ccccc2nc(/C=C/c2c[nH]c3ccccc23)n1CCO	47*	4	-2	6	17	·
O=C(CSc1cccc(C(F)(F)F)c1)Nc1cc(S(=O)(=O)N2CCCC2)ccc1Cl	49*	-6	-7	-15	0	·
O=C(COc1ccc2ccc(=O)oc2c1)Nc1cc([N+](=O)[O-])ccc1F	8	2	0	4	8	·
CN(C(=O)c1ccc(NC(=O)Cc2cccc(NC(=O)C3CCCN(C(=O)CCc4ccccc4)C3)c2)cc1)C1CCCC1 (configuration not stated)	-6	·	-1	-1	-2	·
CN(C)S(=O)(=O)c1ccc(-c2csc(N/N=C/c3ccc(O)cc3)n2)cc1	35*	29*	-9	12	16	9
Nc1c(C(=O)N2CCCCC2)sc2nc3c(cc12)CCCC3	6	-1	-4	3	8	·
CC(Oc1ccc(Br)cc1)C(=O)NCCCN1CCCC1=O (configuration not stated)	·	·	·	·	19	·
Cn1c(=O)c(C#N)c(-c2ccc(F)cc2)c2cc(C(=O)c3cc(Cl)cc(Cl)c3O)cnc21	63*	22*	1	3	-3	22*
COc1ccccc1NC(=O)COC(=O)c1cc2ccccc2cc1O	-3	·	0	1	12	·
CN(C)S(=O)(=O)c1cccc(NC(=O)COC(=O)c2cc(-c3cccc(Br)c3)nc3ccccc23)c1	5	31*	-15	-21	-21	60*	Fam108b ABPP HTS=90*
Cc1ccc(C)n1-c1cccc(C(=O)O)c1	-27	35*	-3	1	5	43*	Fam108b ABPP HTS=0
O=C(N/N=C\c1ccc(COc2ccc([N+](=O)[O-])cc2)o1)c1ccc(Cl)cc1	-10	-5	-14	-32	-17	·
COc1ccc(CN2C(=O)c3c(c(C)n(C)c3C)C2C(=O)NC2CCC(C)CC2)cc1 (configuration not stated)	-5	24*	-1	-5	9	-2
SMILES	PME-1 primary	Fam108B counter	LYPLA1 inh	LYPLA2 inh	PREPL inh	Fam108b confirm	others
CC(C)(C)OC(=O)N1CCC(c2cc(=O)n3[nH]c(-c4ccc(Cl)cc4)cc3n2)CC1	-8	-1	1	0	0	·
CCCCCC#CCN1CCN(C23CC4CC(CC(C4)C2)C3)CC1	-2	·	0	0	14	·
CC(C)OC(=O)c1ccc(NC(=S)NC(=O)c2cncc(Br)c2)cc1	-3	-1	0	10	-5	·
O=[N+]([O-])c1ccccc1S(=O)(=O)N/C(=N/S(=O)(=O)c1ccccc1)c1ccccc1	·	·	·	·	5	·
CC(=O)NC(CC(=O)NNC(=O)c1cc2ccccc2cc1O)c1ccccc1 (configuration not stated)	3	3	3	7	8	·
O=C(Nc1ccc(Nc2ccccc2)cc1)Nc1ccccc1Cl	31*	22*	-17	-1	23	-2
COc1cccc(C2C3=C(CCCC3=O)Nc3[nH]n(-c4ccccc4)c(=O)c32)c1 (configuration not stated)	-2	-2	-1	-5	-1	·
COc1cccc(C2C3=C(Nc4[nH]n(-c5ccccc5)c(=O)c42)c2ccccc2C3=O)c1 (configuration not stated)	28*	24*	-5	-1	22	31*
COc1ccc2[nH]c(O)c(N=NC(=O)c3ccc(NS(=O)(=O)c4cccs4)cc3)c2c1	30*	·	-7	-4	30	·
COc1ccc(NC(=O)COC(=O)CCOc2ccccc2C)cc1Cl	5	0	-2	4	6	·
O=C(NN1C(=O)/C(=C/C=C/c2ccco2)SC1=S)c1ccccc1O	-33	44*	-13	-14	11	25*
Cc1ccc(S(=O)(=O)N(C)C)cc1NC(=O)c1cc(=O)c2ccccc2o1	2	21*	-3	-3	-1	33*	Fam108b ABPP HTS=0
CCCOc1ccc(/C=N/NC(=S)Nc2ccccc2[N+](=O)[O-])c(O)c1	30*	2	-7	-7	5	·
CCOc1ccc(CN(C)C(=O)CNC(=O)c2sc3ccccc3c2Cl)cc1	-7	·	-9	-15	8	·
O=C(NC(=S)N1CCCCCC1)c1ccc(Cl)cc1Cl	2	-2	2	-1	2	·
Cn1ncc2c(Nc3ccc(Br)cc3)nc(Nc3ccc(Br)cc3)nc21	11	19*	-40	-57	24	-21
Cc1ccc(C(C)C)c(OCc2ccc(C(=O)N/N=C/c3ccc(O)c(O)c3)cc2)c1	38*	35*	-12	3	25	-25
Oc1c(Br)cc(/C=N/Nc2nncc3ccccc23)cc1Br	5	19*	1	-5	7	23*
COc1ccc(N(C(=O)c2cnccn2)C(C(=O)NCc2ccccc2)c2ccc(O)cc2)cc1 (configuration not stated)	4	-2	1	16	8	·
COc1ccc(-n2nc3c(c2NC(=O)c2ccc4c(c2)OCO4)CS(=O)(=O)C3)cc1	2	2	-2	-4	0	·
COc1cc(OC)cc(C(=O)N2CCN(c3ccc(N4CCOCC4)nn3)CC2)c1	1	4	2	11	10	·
COc1cc(OC)cc(C(=O)Oc2ccc(/C=N/Nc3nc4ccccc4s3)cc2OC)c1	31*	26*	-4	-1	6	12
O=C(O)CN1C(=O)/C(=C\c2ccccc2OCc2ccc(F)cc2)SC1=S	5	4	1	1	5	·
